G9a block – qHTS Assay for Inhibitors of Histone Lysine Methyltransferase G9a | G9a H3K9 monomethylation, AlphaScreen, 2 h | Potency, µM (titrated, usually from 102 µM), for the others: at the top dose activity, negative = inhibition, actives largely listed as inhibitors | actives 8.8% (n = 350,000); further: on the % scale 0 is the no-effect control and ±100 the full control effect; nearly all actives have a fitted effect of over 75% in size
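Readings reflect AlphaScreen signal from monomethyl-H3K9 antibody detection. HMT at 20 nM; substrate b-H3K9 500 nM; cofactor SAM 20 uM; 2 h RT reaction; compounds tested as titrations in qHTS with 15 min preincubation.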
HP1b binding inh – HTS for Inhibitors of HP1-beta Chromodomain Interactions with Methylated Histone Tails; Chromobox protein homolog 1 (Homo sapiens), P83916; AlphaScreen HP1-beta / biotin-H3K9me3 peptide binding; Potency, µM (doses to about 114 µM), for inactives: top-dose activity change, negative = inhibition, hits mostly inhibitors; actives 0.56% (n = 390,000); further: nearly all actives have a fitted effect of over 70% in size
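HP1-beta protein (50 nM final) preincubated 30 min at room temperature with biotinylated H3(1-18)K9me3 peptide (50 nM) in PBS pH 7.4, 0.01% Tween-20, then compound added for 30 min. AlphaScreen streptavidin donor/nickel chelate acceptor beads (10 ug/mL final), 30 min dark, luminescence read.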
Sfp PPTase inh – qHTS Assay for Inhibitors of Bacillus subtilis Sfp phosphopantetheinyl transferase (PPTase); 4'-phosphopantetheinyl transferase ffp (Bacillus subtilis), Q9F4F7; Biochemical Sfp PPTase activity, qHTS; Potency, µM, inactives show largest response in the series, negative = inhibition, most hits filed as inhibitors; actives 3.5% (n = 310,000); AID 1490, 2009;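 further: the enzyme is Sfp with the accession as filed and its product quenches rhodamine fluorescence; 0% = enzyme reaction without inhibitor and -100% = no enzyme wells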
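After 15 min at room temperature with compound, 15 nM Sfp received 5 uM rhodamine-CoA plus 12.5 uM BHQ-2-ybbR (50 mM Hepes pH 7.6, 10 mM MgCl2). Rate came from the fluorescence difference over 30 min, ex 525/em 598 nm.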
JMJD2A Tudor – qHTS Assay for Inhibitors of JMJD2A-Tudor Domain | Potency, µM (series often up to 114 µM), for the others: top-dose activity change, negative = inhibition, most hits filed as inhibitors | AlphaScreen JMJD2A-Tudor / H3K4me3 peptide binding | actives 4.4% (n = 390,000) | Lysine-specific demethylase 4A (Homo sapiens), O75164; further: on the % scale 0 is the no-effect control and ±100 the full control effect; nearly all actives have a fitted effect of over 50% in size
BAZ2B inh – qHTS Assay for Inhibitors of BAZ2B. Bromodomain adjacent to zinc finger domain protein 2B (Homo sapiens), Q9UIF8. AlphaScreen BAZ2B-H3K14Ac peptide displacement. Potency, µM (titrated, usually from 114 µM), inactives show at the highest dose activity change, negative = inhibition, actives largely listed as inhibitors. actives 4.4% (n = 360,000); further: on the % scale 0 is the no-effect control and ±100 the full control effect; nearly all actives have a fitted effect of over 60% in size
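AlphaScreen displacement: compounds (up to 110uM) incubated 30 min at room temperature with a preformed 50 nM BAZ2B/50 nM biotinylated H3K14Ac peptide complex in PBS pH 7.4 with Tween-20. Donor and acceptor beads at 10 ug/mL final added, 20 min light-protected before reading.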
PLK1 PBD inh – qHTS for Inhibitors of PLK1-PDB (polo-like kinase 1 - polo-box domain): Primary Screen | Plk1 PBD binding of FITC phosphopeptide, fluorescence polarization | actives 2.8% (n = 360,000) | Potency, µM, for the others: max response, negative = inhibition, hits mostly inhibitors | Serine/threonine-protein kinase PLK1 (Homo sapiens), P53350; further: series mostly up to about 57 µM; on the % scale 0 is the no-effect control and ±100 the full control effect; nearly all actives have a fitted effect of over 65% in size
Active calls of the source: *; [ ] = remark or other dose. Compounds with a hit are over-represented: about 12% of the library has one in this group of screens. The call rests on the fitted dose curve; in most records, active means well fitted curve in the direction sought with a large enough effect; inconclusive means small, poorly fitted or top-dose-only effect, or another doubt; inactive means no such curve, though single readings can be large; an effect the other way counts as inactive or inconclusive. Potency means the concentration at half of the fitted maximal effect.

CC(=O)Nc1ccc(S(=O)(=O)NCc2ccc3[nH]c(C)cc3c2)cc1 was read as G9a block -9%[59 µM], HP1b binding inh -18%, Sfp PPTase inh 2%, JMJD2A Tudor inconclusive, BAZ2B inh -34% and PLK1 PBD inh -12%.
`Cc1cc(OC(=O)c2cc([N+](=O)[O-])ccc2Cl)c([N+](=O)[O-])c(=O)[nH]1` gave G9a block inconclusive, HP1b binding inh 41%, Sfp PPTase inh 2%, JMJD2A Tudor -17%, BAZ2B inh inconclusive and PLK1 PBD inh 6%.
Screening CCC(=O)c1ccc(OC(=O)c2cnccn2)cc1 returned G9a block inconclusive, HP1b binding inh 55%, Sfp PPTase inh 3%, JMJD2A Tudor -6%, BAZ2B inh -31% and PLK1 PBD inh inconclusive.
`COC(=O)c1ccc(CN2CCN(Cc3ccc(C(=O)OC)o3)CC2)o1` gave G9a block 11µM*, HP1b binding inh 19%, Sfp PPTase inh 20%, JMJD2A Tudor 5% and PLK1 PBD inh -6%.
Screening CC(C)c1ccc(NC(=O)Cn2c(=O)n(CC3CCC(C(=O)NCCc4ccccc4)CC3)c(=O)c3ccccc32)cc1 (centres undefined) returned G9a block 8%[59 µM], HP1b binding inh 29%, JMJD2A Tudor -4% and BAZ2B inh 0%.
Screening Cc1ccc(NC(=O)/C(=C\c2ccco2)NC(=O)c2ccco2)cc1 returned G9a block 28µM*, HP1b binding inh 47%, Sfp PPTase inh -20%, JMJD2A Tudor inconclusive, BAZ2B inh -1% and PLK1 PBD inh -23%.
Screening Cc1cc(C)c(OCC(=O)N(Cc2ccc(N(C)C)cc2)Cc2ccco2)c(C)c1 returned G9a block 13µM*, HP1b binding inh inconclusive, JMJD2A Tudor 20µM* and BAZ2B inh 8.9µM*.
Clc1ccc(-n2nnc(-c3nccs3)n2)cc1Cl was read as G9a block 3.2µM*, HP1b binding inh -2%, Sfp PPTase inh 40µM*, JMJD2A Tudor 16µM*, BAZ2B inh -14% and PLK1 PBD inh 27µM*.
For Cc1cccc(OCCCN2CCCCCC2)c1 the results were G9a block 6.3µM*, HP1b binding inh inconclusive, Sfp PPTase inh -16%, JMJD2A Tudor 7.9µM*, BAZ2B inh 79µM* and PLK1 PBD inh 0%.
For O=C(O)c1ccc(COc2ccccc2/C=C2\NC(=O)N(Cc3ccccc3F)C2=O)cc1 the results were G9a block inconclusive, HP1b binding inh inconclusive, Sfp PPTase inh inconclusive, JMJD2A Tudor 40µM*, BAZ2B inh -23% and PLK1 PBD inh 27µM*.
Cc1cccc(OCCNc2cc(N3CCOCC3)ccc2[N+](=O)[O-])c1 was read as G9a block 10µM*, HP1b binding inh -19%, Sfp PPTase inh 13%, JMJD2A Tudor inconclusive, BAZ2B inh inconclusive and PLK1 PBD inh 2%.
`O=C(O)C1Cc2ccccc2CN1C(=O)CSc1nnc2ccccn12` (centres undefined) gave G9a block 50µM*, HP1b binding inh -5%, Sfp PPTase inh -19%, JMJD2A Tudor -21% and PLK1 PBD inh -17%.
For CN(C)c1ccc(CC(=O)c2nc3ccccc3s2)cc1 the results were G9a block inconclusive, HP1b binding inh inconclusive, Sfp PPTase inh inconclusive, JMJD2A Tudor 18µM*, BAZ2B inh 40µM* and PLK1 PBD inh inconclusive.
`Cc1cc(C(=O)Nc2sc3c(c2C#N)CCC(C)C3)no1` (centres undefined) gave G9a block 19%[59 µM], HP1b binding inh 39%, Sfp PPTase inh 26%, JMJD2A Tudor -12%, BAZ2B inh 0% and PLK1 PBD inh -21%.
Screening COc1cccc(NC(=O)Cc2ccc(NC(=O)N3CCCCc4ccccc43)cc2)c1 returned G9a block 0%[59 µM], HP1b binding inh 3%, JMJD2A Tudor 11µM* and BAZ2B inh -1%.
Screening Cc1ccc(S(=O)(=O)N/N=C2\C(=O)C3(C)CCC2C3(C)C)cc1 (centres undefined) returned G9a block 14µM*, HP1b binding inh 52%, Sfp PPTase inh 19%, JMJD2A Tudor -8%, BAZ2B inh inconclusive and PLK1 PBD inh -2%.
`COc1ccc(NC(=O)c2cccn2-c2nnc(N3CCCCC3)s2)cc1` gave G9a block -24%[59 µM], HP1b binding inh -25%, JMJD2A Tudor -19% and BAZ2B inh -23%.
`Cc1ccc2c(n1)sc1c(=O)n(-c3cccc(C(F)(F)F)c3)nnc12` gave G9a block -1%[59 µM], HP1b binding inh 28%, JMJD2A Tudor -14% and BAZ2B inh -16%.
For O=C(NC1CC(=O)N(c2ccccc2)C1)c1cccs1 (centres undefined) the results were G9a block 12%[59 µM], HP1b binding inh 30%, JMJD2A Tudor 6% and BAZ2B inh -1%.
`COc1cc2nc(NC(=O)c3ccc(F)cc3Cl)sc(=O)c2cc1OC` gave G9a block 35µM*, HP1b binding inh -1%, Sfp PPTase inh -19%, JMJD2A Tudor -7%, BAZ2B inh -31% and PLK1 PBD inh inconclusive.
Screening Cc1ccc(COC(=O)c2ccc(-c3nnn(Cc4ccc(C)cc4)n3)cc2)cc1 returned G9a block -1%[59 µM], HP1b binding inh 28%, JMJD2A Tudor -2% and BAZ2B inh -13%.
CCOc1ccccc1NC(=O)CSc1nnc(-c2ccccn2)n1Cc1ccco1 was read as G9a block -51%, HP1b binding inh 15%, Sfp PPTase inh -22%, JMJD2A Tudor inconclusive, BAZ2B inh inconclusive and PLK1 PBD inh -4%.
For CCOC(=O)C1=C(C)NC(C)=C(C(=O)OCC)C1c1ccccc1C=CC(=O)OC(C)(C)C the results were G9a block 68%[59 µM] and Sfp PPTase inh 33%.
O=C(O)COc1ccc(/C=C/C(=O)c2ccc(C3CCCCC3)cc2)cc1 was read as G9a block 22µM*, HP1b binding inh -2%, Sfp PPTase inh -11%, JMJD2A Tudor -34%, BAZ2B inh -16% and PLK1 PBD inh 24µM*.
